Results taken from PubChem BioAssay (EPA / NIEHS).
Inconclusive results are not listed. The source made the active and inactive calls. The calls were made as follows: active = hit-call score of the fitted dose curve at least 0.9, where 1 is the maximum; inconclusive = response in the unintended direction; inactive = score below 0.9.

Assays:
[1] = target: human Aurora Kinase A - serine/threonine-protein Kinase 6 (AurA), AURKA (gene 6790) (UniProt O14965); experiment: NVS_ENZ_hAurA: NovaScreen (NVS) Enzymatic Assay for human Aurora Kinase A - serine/threonine-protein Kinase 6 (AurA) (AID 2283142)
In short: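 Recombinant human AurA activity read by fluorescence after mobility-shift separation of product from substrate; 1 hour incubation. Chemicals first run in duplicate at 25 uM, then concentration series to 50 uM if over threshold; fitted relative to DMSO.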

[2] = target: human Epidermal Growth Factor Receptor (EGFR), EGFR (gene 1956) (UniProt P00533); experiment: NVS_ENZ_hEGFR: NovaScreen (NVS) Enzymatic Assay for human Epidermal Growth Factor Receptor (EGFR) (AID 2283151)
In short: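 Cell-free kinase assay, fluorescence plus electrophoretic mobility shift separating substrate and product, read 1 hour after dosing; loss of signal vs DMSO. Duplicate screen at 25 uM, then concentration-response to 50 uM.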

[3] = target: human p21 Activated Kinase 4 (PAK4), PAK4 (gene 10298) (UniProt O96013); experiment: NVS_ENZ_hPAK4: NovaScreen (NVS) Enzymatic Assay for human p21 Activated Kinase 4 (PAK4) (AID 2283189)
In short: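 Extracted PAK4 enzyme activity read by fluorescence with mobility-shift separation 1 h after chemical addition. Duplicate single-concentration screen at 25 uM, DMSO as negative control.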

[4] = target: PPP2CA (gene 5515) (UniProt P67775); experiment: NVS_ENZ_hPPP2CA: NovaScreen (NVS) Enzymatic Assay for human Protein Phosphatase 2 Aatalytic subunit Alpha (PPP2CA) (AID 2283199)
In short: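 Cell-free phosphatase activity: fluorescent substrate turnover by recombinant human enzyme, resolved by mobility shift at 1.33 h. Compounds passing the 25 uM duplicate primary screen were rerun in singleton series with a 50 uM top concentration.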

[5] = target: human Phosphatase and Tensin Homolog (PTEN), PTEN (gene 5728) (UniProt P60484); experiment: NVS_ENZ_hPTEN: NovaScreen (NVS) Enzymatic Assay for human Phosphatase and Tensin Homolog (PTEN) (AID 2283203)
In short: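 Loss of fluorescent product signal after mobility-shift separation reports PTEN activity, recombinant human enzyme, 1 h after compound addition. Single 25 uM duplicate screen, then concentration-response on actives; DMSO baseline.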

[6] = target: human Protein Tyrosine Phosphatase Non-receptor Type 2 (PTPN2), PTPN2 (gene 5771) (UniProt P17706); experiment: NVS_ENZ_hPTPN2: NovaScreen (NVS) Enzymatic Assay for human Protein Tyrosine Phosphatase Non-receptor Type 2 (PTPN2) (AID 2283207)
In short: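 Activity measured as fluorescence after mobility-shift separation of substrate and product, 1 h after compound. Duplicate single-point 25 uM primary testing, concentration series for actives; inhibition scored as signal loss relative to DMSO baseline.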

[7] = target: human Raf-1 Proto-Oncogene, serine/threonine Kinase (RAF1), RAF1 (gene 5894) (UniProt P04049); experiment: NVS_ENZ_hRAF1: NovaScreen (NVS) Enzymatic Assay for human Raf-1 Proto-Oncogene, serine/threonine Kinase (RAF1) (AID 2283216)
In short: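 Single-point screening at 25 uM (duplicate), followed by singleton concentration-response to 50 uM maximum for chemicals exceeding threshold. Enzyme activity from fluorescent substrate-product mobility-shift separation after 1 h, relative to DMSO.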

[8] = target: rat Corticotropin Releasing Factor Receptor (CRF), Crhr1 (gene 58959) (UniProt P35353); experiment: NVS_GPCR_rCRF: NovaScreen (NVS) G Protein-Coupled Receptor Assay for rat Corticotropin Releasing Factor Receptor (CRF) (AID 2283300)
In short: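 Single-concentration (25 uM, duplicate) radioligand binding on rat cortical membrane preparations, counted by scintillation after 2 h. Activity scored as signal loss relative to DMSO negative control.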

[9] = target: human Ephrin type-B Receptor 2 (EphB2), EPHB2 (gene 2048) (UniProt P29323); experiment: NVS_ENZ_hEphB2: NovaScreen (NVS) Enzymatic Assay for human Ephrin type-B Receptor 2 (EphB2) (AID 2283156)
In short: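 Compounds were first tested in duplicate at 25 uM, with hits rerun singly in concentration series up to 50 uM. Enzyme activity on fluorescent substrate was read at 1 h by mobility-shift separation, scored as signal loss relative to DMSO.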

[10] = target: human Fibroblast Growth Factor Receptor 1 (FGFR1), FGFR1 (gene 2260) (UniProt P11362); experiment: NVS_ENZ_hFGFR1: NovaScreen (NVS) Enzymatic Assay for human Fibroblast Growth Factor Receptor 1 (FGFR1) (AID 2283159);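 as to AC50: hits lower the signal so potencies describe inhibitors of the kinase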
In short: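 Cell-free recombinant kinase with fluorescent substrate, product separated by electrophoretic mobility shift; read 1 hour after dosing, loss of signal relative to DMSO. Initial screen in duplicate at 25 uM, actives followed in concentration series.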

[11] = read-out: xenobiotic metabolism (CYP2C9), CYP2C9 (gene 1559); experiment: CLD_CYP2C9_6hr: CellzDirect (CLD) Gene Expression Assay for xenobiotic metabolism (CYP2C9) at 6 hours (AID 2283664)
In short: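 Readout is qNPA chemiluminescence of CYP2C9 mRNA, taken 6 h after dosing of cultured human liver primary cells at several concentrations. Activity is the increase over 0.2% DMSO baseline. Morphology-based cytotoxicity flagged yes/no.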

[12] = target: Voltage-dependent N-type calcium channel subunit alpha-1B (Rattus norvegicus) (UniProt Q02294); experiment: NVS_IC_rCaChN: NovaScreen (NVS) Ion Channel Assay for rat Calcium Channel, Type N (CaChN) (AID 2283317)
[13] = target: human Matrix Metalloproteinase-1 (MMP1), MMP1 (gene 4312) (UniProt P03956); experiment: NVS_ENZ_hMMP1: NovaScreen (NVS) Enzymatic Assay for human Matrix Metalloproteinase-1 (MMP1) (AID 2283181)
In short: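 Cell-free fluorescent substrate assay of human MMP1, read after 1 h. A single 25 uM duplicate screen was followed by concentration series to a maximum of 50 uM for actives meeting threshold; inhibition analysed against DMSO baseline.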

[14] = target: human NIMA (Never In Mitosis Gene A)-Related Kinase 2 (NEK2), NEK2 (gene 4751) (UniProt P51955); experiment: NVS_ENZ_hNEK2: NovaScreen (NVS) Enzymatic Assay for human NIMA (Never In Mitosis Gene A)-Related Kinase 2 (NEK2) (AID 2283188)
In short: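 Compounds were first screened in duplicate at 25 uM, with actives followed up in concentration series. Recombinant NEK2 activity, cell-free, was read 1 h after dosing by fluorescence intensity after mobility-shift separation. Signal loss was scored against DMSO.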

[15] = target: rat Monoamine Oxidase, MAO-B, Central (MAOBC), Maob (gene 25750) (UniProt P19643); experiment: NVS_ENZ_rMAOBC: NovaScreen (NVS) Enzymatic Assay for rat Monoamine Oxidase, MAO-B, Central (MAOBC) (AID 2283238)
In short: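 Actives from a duplicate 25 uM screen went on to singleton concentration-response with a 50 uM maximum. Enzyme source was rat brain tissue MAO-B, assayed cell-free. Radiolabelled product was counted by scintillation 1.17 h post-dose, with signal loss relative to DMSO.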

[16] = target: rat Acetylcholinesterase (AChE), Ache (gene 83817) (UniProt P37136); experiment: NVS_ENZ_rAChE: NovaScreen (NVS) Enzymatic Assay for rat Acetylcholinesterase (AChE) (AID 2283233)
In short: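 Compounds first screened at 25 uM in duplicate, then those passing threshold tested in concentration series up to 50 uM, against AChE from rat brain membranes. Enzyme activity read by absorbance at 0.33 h; inhibition scored versus DMSO.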

[17] = target: human Tyrosine Protein Kinase Receptor Tie-2 (Tie2), TEK (gene 7010) (UniProt Q02763); experiment: NVS_ENZ_hTie2: NovaScreen (NVS) Enzymatic Assay for human Tyrosine Protein Kinase Receptor Tie-2 (Tie2) (AID 2283225)
In short: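 Substrate and product were separated by mobility shift and detected by fluorescence after a 1-hour reaction with recombinant Tie2. Chemicals passing a 25 uM single-point screen were titrated to a maximum of 50 uM. Results were normalized to DMSO baseline.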

[18] = target: Bile acid receptor (Homo sapiens) (UniProt Q96RI1); experiment: NVS_NR_hFXR_Agonist: NovaScreen (NVS) Nuclear Receptor Binding Assay for human Farnesoid X Receptor Agonism (FXR) (AID 2283347)
In short: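 Agonist-mode FXR assay read by time-resolved FRET 1 h after compound addition, using isolated human receptor protein without cells. Duplicate 25 uM single-point primary screen, concentration series for confirmed actives; DMSO as baseline.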

Sequence of human Epidermal Growth Factor Receptor (EGFR), EGFR (gene 1956) (P00533 whole entry, looked up): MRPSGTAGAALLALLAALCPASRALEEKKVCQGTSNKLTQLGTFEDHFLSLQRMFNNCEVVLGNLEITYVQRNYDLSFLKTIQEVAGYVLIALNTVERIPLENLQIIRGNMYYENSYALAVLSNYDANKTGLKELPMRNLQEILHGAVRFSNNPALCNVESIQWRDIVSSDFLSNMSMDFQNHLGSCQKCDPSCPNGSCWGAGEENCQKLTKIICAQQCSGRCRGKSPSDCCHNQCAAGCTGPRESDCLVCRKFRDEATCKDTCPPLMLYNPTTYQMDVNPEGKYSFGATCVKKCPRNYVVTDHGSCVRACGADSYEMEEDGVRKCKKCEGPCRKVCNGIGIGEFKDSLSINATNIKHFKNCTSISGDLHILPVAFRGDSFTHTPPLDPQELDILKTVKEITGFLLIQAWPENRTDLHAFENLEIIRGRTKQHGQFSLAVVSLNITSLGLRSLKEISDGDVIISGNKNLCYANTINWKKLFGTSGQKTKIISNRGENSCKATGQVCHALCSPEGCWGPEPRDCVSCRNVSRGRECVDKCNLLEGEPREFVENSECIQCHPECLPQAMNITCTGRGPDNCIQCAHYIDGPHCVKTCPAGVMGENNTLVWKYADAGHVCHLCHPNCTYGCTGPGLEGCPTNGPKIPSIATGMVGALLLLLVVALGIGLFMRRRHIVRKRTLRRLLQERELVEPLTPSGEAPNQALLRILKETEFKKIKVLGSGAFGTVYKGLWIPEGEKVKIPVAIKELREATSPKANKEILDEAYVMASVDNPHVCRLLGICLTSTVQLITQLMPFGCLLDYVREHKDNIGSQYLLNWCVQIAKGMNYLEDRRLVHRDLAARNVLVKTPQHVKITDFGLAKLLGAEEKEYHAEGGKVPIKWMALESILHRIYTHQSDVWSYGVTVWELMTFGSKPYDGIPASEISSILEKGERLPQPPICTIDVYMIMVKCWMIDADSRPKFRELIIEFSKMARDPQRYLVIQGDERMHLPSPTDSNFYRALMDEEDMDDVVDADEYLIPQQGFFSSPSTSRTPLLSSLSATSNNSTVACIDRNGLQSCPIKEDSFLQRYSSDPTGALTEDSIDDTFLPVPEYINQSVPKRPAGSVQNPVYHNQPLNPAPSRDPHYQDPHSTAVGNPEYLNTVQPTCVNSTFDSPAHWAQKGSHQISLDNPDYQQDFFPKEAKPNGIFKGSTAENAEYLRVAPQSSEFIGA
Sequence of human Phosphatase and Tensin Homolog (PTEN), PTEN (gene 5728) (P60484 whole entry, looked up): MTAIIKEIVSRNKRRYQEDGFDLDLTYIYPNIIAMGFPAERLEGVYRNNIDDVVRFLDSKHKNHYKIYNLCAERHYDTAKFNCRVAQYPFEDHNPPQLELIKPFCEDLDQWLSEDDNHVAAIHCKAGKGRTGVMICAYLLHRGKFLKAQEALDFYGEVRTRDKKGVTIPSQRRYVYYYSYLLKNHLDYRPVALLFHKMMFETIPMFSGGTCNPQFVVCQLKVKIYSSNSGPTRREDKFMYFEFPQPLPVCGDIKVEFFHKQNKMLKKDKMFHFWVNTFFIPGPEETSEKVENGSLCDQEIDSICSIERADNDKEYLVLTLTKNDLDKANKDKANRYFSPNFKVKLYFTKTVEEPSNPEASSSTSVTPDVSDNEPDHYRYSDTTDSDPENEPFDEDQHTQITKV
Sequence of human Raf-1 Proto-Oncogene, serine/threonine Kinase (RAF1), RAF1 (gene 5894) (P04049 whole entry, looked up): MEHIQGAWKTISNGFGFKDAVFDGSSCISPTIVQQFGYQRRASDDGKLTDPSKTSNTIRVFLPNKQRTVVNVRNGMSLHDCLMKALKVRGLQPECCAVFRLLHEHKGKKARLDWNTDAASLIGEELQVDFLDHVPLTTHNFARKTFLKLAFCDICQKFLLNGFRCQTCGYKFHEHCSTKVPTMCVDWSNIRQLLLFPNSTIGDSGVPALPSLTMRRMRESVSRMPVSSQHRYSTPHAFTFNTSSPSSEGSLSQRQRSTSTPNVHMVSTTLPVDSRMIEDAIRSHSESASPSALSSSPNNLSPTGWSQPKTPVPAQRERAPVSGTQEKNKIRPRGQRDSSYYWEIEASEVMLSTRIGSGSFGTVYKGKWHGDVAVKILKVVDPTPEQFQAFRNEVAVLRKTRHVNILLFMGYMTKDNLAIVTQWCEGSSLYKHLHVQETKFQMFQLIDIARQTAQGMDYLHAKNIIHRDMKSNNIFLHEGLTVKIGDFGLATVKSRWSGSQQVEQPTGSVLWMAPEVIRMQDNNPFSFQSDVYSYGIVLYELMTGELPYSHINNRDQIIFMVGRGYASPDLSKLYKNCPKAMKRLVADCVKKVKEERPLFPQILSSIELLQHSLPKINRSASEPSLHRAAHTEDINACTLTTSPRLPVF
Sequence of human Aurora Kinase A - serine/threonine-protein Kinase 6 (AurA), AURKA (gene 6790) (O14965 whole entry, looked up): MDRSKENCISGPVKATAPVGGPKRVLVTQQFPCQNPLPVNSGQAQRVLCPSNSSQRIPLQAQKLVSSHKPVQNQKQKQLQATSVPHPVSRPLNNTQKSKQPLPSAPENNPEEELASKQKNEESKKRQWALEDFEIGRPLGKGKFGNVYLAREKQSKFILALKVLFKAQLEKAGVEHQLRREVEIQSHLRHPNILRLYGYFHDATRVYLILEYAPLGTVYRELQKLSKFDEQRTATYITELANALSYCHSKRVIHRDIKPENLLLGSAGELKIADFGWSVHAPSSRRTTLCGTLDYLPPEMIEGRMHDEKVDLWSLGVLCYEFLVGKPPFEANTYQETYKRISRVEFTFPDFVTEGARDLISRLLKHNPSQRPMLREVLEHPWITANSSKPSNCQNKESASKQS
Sequence of human Fibroblast Growth Factor Receptor 1 (FGFR1), FGFR1 (gene 2260) (P11362 whole entry, looked up): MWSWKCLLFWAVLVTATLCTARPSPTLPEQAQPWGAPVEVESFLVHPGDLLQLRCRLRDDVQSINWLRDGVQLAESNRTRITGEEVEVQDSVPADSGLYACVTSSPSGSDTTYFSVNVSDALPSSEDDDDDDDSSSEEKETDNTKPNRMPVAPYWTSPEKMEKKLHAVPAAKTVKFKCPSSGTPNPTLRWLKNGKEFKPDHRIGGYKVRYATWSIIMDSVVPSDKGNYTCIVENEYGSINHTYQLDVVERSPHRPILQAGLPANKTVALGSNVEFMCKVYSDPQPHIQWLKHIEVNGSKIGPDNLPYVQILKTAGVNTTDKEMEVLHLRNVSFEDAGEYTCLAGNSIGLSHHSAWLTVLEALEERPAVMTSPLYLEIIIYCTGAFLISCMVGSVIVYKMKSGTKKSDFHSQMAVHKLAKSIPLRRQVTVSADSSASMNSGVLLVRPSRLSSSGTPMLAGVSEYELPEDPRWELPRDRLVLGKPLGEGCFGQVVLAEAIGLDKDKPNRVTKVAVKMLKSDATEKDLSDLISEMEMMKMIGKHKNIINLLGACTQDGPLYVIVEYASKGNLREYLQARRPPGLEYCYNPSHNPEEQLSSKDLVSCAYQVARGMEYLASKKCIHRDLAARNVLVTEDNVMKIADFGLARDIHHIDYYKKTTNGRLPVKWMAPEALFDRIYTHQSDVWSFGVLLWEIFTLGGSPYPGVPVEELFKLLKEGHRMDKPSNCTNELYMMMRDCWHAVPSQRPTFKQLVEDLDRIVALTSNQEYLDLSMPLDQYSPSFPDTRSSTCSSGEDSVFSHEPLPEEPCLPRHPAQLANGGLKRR
Sequence of human Protein Tyrosine Phosphatase Non-receptor Type 2 (PTPN2), PTPN2 (gene 5771) (P17706 whole entry, looked up): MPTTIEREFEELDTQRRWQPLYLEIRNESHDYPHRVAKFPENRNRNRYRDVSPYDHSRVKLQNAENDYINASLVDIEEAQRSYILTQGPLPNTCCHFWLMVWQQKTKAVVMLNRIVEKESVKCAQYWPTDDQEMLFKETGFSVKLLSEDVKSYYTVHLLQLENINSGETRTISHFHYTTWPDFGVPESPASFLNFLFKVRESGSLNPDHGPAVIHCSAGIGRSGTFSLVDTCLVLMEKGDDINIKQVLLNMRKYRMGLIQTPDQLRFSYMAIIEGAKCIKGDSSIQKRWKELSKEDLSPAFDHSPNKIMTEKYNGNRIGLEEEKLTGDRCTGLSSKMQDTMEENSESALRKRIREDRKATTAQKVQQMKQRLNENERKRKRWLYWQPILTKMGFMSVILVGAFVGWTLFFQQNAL
Sequence of PPP2CA (gene 5515) (P67775 whole entry, looked up): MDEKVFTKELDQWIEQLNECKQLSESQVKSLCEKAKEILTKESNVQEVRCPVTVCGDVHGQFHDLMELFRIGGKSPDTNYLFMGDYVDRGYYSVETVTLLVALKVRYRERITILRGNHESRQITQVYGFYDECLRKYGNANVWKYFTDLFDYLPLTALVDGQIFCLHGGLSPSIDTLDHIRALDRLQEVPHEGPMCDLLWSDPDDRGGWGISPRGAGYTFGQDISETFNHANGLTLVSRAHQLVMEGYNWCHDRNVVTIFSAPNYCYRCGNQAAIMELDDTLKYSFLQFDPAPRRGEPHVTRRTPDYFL
Sequence of human NIMA (Never In Mitosis Gene A)-Related Kinase 2 (NEK2), NEK2 (gene 4751) (P51955 whole entry, looked up): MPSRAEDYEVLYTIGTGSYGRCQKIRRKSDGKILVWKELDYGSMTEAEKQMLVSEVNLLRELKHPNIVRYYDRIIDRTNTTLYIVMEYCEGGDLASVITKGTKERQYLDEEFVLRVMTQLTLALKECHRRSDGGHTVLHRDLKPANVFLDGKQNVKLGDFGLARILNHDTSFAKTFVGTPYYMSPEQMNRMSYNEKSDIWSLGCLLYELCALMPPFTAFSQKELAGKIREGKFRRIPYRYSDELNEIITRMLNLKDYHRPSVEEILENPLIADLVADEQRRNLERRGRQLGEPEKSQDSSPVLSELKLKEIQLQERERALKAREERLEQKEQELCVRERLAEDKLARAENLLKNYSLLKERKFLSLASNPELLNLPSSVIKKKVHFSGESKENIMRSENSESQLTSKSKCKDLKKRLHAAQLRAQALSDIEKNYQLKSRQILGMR

SMILES: O=C(OCCCCCOC(=O)c1ccccc1)c1ccccc1
- outcome [1]: inactive
- outcome [2]: inactive
- outcome [3]: inactive
- outcome [4]: inactive
- outcome [5]: inactive
- outcome [6]: inactive
- outcome [7]: inactive
- outcome [8]: inactive

SMILES: COCCO
- outcome [9]: inactive
- outcome [10]: inactive
- outcome [3]: inactive
- outcome [5]: inactive
- outcome [11]: inactive

SMILES: COC(=O)CCCCC(=O)OC
- outcome [10]: inactive
- outcome [7]: inactive
- outcome [12]: inactive

SMILES: CC(C)(C)c1csc(-c2cc3cc(OCc4ccccc4CC(=O)O)ccc3o2)n1
- outcome [1]: inactive
- AC50 [13]: 22.5 µM (active)
- outcome [14]: inactive
- outcome [12]: inactive

SMILES: O=C(O)c1ccccc1
- outcome [10]: inactive
- outcome [15]: inactive

SMILES: O=C(O)CC(O)C(=O)O (stereo not drawn)
- outcome [1]: inactive
- outcome [6]: inactive

SMILES: CC/C(=C(/CC)c1ccc(O)cc1)c1ccc(O)cc1
- outcome [1]: inactive
- outcome [2]: inactive
- AC50 [10]: 37 µM (active)
- outcome [14]: inactive
- outcome [4]: inactive
- outcome [5]: inactive
- outcome [6]: inactive
- outcome [7]: inactive

SMILES: CC(C)CCCCCCOC(=O)C1CCCCC1C(=O)OCCCCCCC(C)C (stereo not drawn)
- outcome [2]: inactive
- outcome [16]: inactive

SMILES: O=C(O)c1cccc(Oc2ccccc2)c1
- outcome [1]: inactive
- outcome [2]: inactive
- outcome [5]: inactive

SMILES: O=C(O)C1(C(=O)Nc2ccc(Cl)cc2Cl)CC1
- AC50 [1]: 16.3 µM (active)
- AC50 [10]: 18.3 µM (active)
- AC50 [5]: 3.91 µM (active)
- AC50 [6]: 10.1 µM (active)
- outcome [17]: inactive
- outcome [18]: inactive
